Lmaj promast: Leishmania major promastigote growth inhibition; actives 9% (n = 200,000); Leishmania major promastigotes, resazurin fluorescence viability; AID 1063; inhibition, % at 10 µM; in the data active = inhibition above about 50%;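 note: promastigotes grown with compound for 44 hours at 28 °C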
Insulin prom inh: TRM-6 insulin promoter activity inhibition; actives 0.9% (n = 130,000); inhibition, % at 2 µM; TRM-6 cells (human fetal islet line), insulin promoter-eGFP reporter, imaging; reporter expression induced with tamoxifen; AID 1273;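 active = inhibition above the mean plus 3 SD, with well images judged a real hit on visual review, cut at about 60% in these data, passing the limit was not always enough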
HCT116 PTEN-null: suppresses growth of cells with PTEN deletion; viability, % at 10 µM; actives 1.2% (n = 140,000); HCT116 PTEN-null viability, CellTiter-Glo, 60 h; hits give low values;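 active = viability at or below a set limit, 4 SD under the median of all tested compounds, cut at about 3.7% in these data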;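 note: PTEN knockout HCT116 line with beta catenin targeted HCT116 as companion control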
ROMK primary: human ROMK K+ channel modulation, primary screen. P48048. Tet-inducible ROMK, thallium flux fluorescence; actives lie on both sides. B-score at 10 µM. actives 2% (n = 130,000). AID 1918;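 active = signal ratio slope over the read window, or its plate-corrected B-score, at least 3 SD from the plate mean, either direction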;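 note: B-score of the F/F0 ratio slope over 7 to 12 s after thallium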
Target sequence (P48048 whole entry, looked up): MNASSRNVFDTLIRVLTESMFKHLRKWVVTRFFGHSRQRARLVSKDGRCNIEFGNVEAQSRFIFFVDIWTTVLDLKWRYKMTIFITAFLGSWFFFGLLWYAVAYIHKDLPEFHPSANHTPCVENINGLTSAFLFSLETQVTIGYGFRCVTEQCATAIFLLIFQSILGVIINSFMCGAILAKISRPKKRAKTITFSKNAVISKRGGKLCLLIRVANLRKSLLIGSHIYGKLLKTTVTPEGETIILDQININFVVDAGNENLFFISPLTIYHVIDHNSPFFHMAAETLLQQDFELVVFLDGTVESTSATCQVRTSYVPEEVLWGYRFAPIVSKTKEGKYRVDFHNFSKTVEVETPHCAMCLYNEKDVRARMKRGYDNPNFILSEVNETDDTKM
p97 ATPase inh: human p97 ATPase inhibition | P55072 | recombinant p97 ATPase, Kinase-Glo ATP luminescence, 3 h | inhibition, % at 8 µM | actives 0.42% (n = 220,000) | AID 1481; in the data active = inhibition above about 15%;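 note: 0% = DMSO vehicle and 100% = wells lacking enzyme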
bCat KO growth: beta-catenin-lacking colon tumor cell growth suppression | HCT116 beta-catenin knockout viability, CellTiter-Glo, 60 h; hits give low values | viability, % at 10 µM | actives 1.5% (n = 140,000);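 active = viability at or under a set limit, the compound median less 4 SD, cut at about 6% in these data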;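 note: 0% = Hyamine 1622 control at 20 µM and 100% = untreated cell control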
Numbers without * were called inactive; . = no result shown; ! = not active in a repeat. Compounds with a hit are over-represented: about 10% of the library has one in this group of screens.

SMILES | Lmaj promast | Insulin prom inh | HCT116 PTEN-null | ROMK primary | p97 ATPase inh | bCat KO growth
Cc1cc(C)cc(NC(=O)N2CCCN(Cc3c(F)cccc3Cl)CC2)c1 | . | . | . | . | 0 | .
CCN(CC)S(=O)(=O)c1cccc(NC(=O)COc2ccc(F)cc2Br)c1 | 24 | -18 | . | -0.99 | -2 | .
CCOCCCNCc1ccc(OCc2ccccc2C)c(OC)c1 | 98* | . | . | . | 1 | .
COc1cccc(OCCOCC(O)CN2CCN(Cc3ccc(Cl)cc3)CC2)c1 (centres undefined) | 52* | 18 | 76 | -2.4 | 0 | 72
O=C1NC(NS(=O)(=O)c2ccc(Cl)cc2)(C(F)(F)F)C(=O)N1Cc1cccnc1 (centres undefined) | -2 | -6 | 96 | 0.11 | 5 | 84
COc1ccccc1NC(=O)Nc1ccc(Cl)c(S(=O)(=O)Nc2ccccc2OC)c1 | 99* | -14 | 64 | 0.037 | 10 | 76
O=C(CSc1nc2sc3c(c2c(=O)n1-c1ccccc1)CCCC3)NCc1ccco1 | -2 | . | 62 | . | -1 | 62
Cc1ccc(C(C)C)c(OCCCN2CC(C)OC(C)C2)c1 (centres undefined) | 97* | -65 | 88 | . | -7 | 96
COCCNC(=S)NC(=O)CC12CC3CC(CC(C3)C1)C2 | 88* | -89 | 86 | -1.6 | 3 | 85
OCCC1CN(Cc2ccc(Oc3ncccn3)cc2)CCN1C1CCCCC1 (centres undefined) | . | . | . | . | 9 | .
COc1ccc(C(=O)c2sc3nc(C)cc(-c4cccs4)c3c2N)cc1 | 73* | -178 | 74 | . | 5 | 86
COc1cccc(CN2CCN(Cc3ccon3)CC2CCO)c1 (centres undefined) | -4 | . | . | 1.3 | 3 | .
COc1cccc(CNc2ccc(S(N)(=O)=O)cc2)c1OCc1ccccc1F | 65* | -8 | 90 | -0.78 | -2 | 87
CCCN(CCC)CCNc1c(N2CCN(C(=O)OCC)CC2)c(=O)c1=O | -2 | . | 107 | 0.07 | 3 | 91
COC(=O)c1cc(=O)n(CCc2ccc(OC)cc2)c(=Nc2ccc(F)c(Cl)c2)s1 | 100* | . | 7 | . | -5 | 7
CCOC(=O)c1ccc2ncc(C(=O)OCC)c(NCCCN3CCOCC3)c2c1 | 60* | . | 85 | . | -6 | 87
Cc1nn(-c2ccccc2)c(C)c1/C=N/Nc1nc2ccccc2[nH]1 | 100* | 84* | 21 | . | 4 | 26
CCSc1nc2ccccc2[nH]1 | 10 | 100*! | 95 | 1.8 | 4 | 96
CN1C(=O)CC(N2CCN(Cc3ccc(Cl)cc3)CC2)C1=O (centres undefined) | -8 | -41 | 97 | 0.033 | 1 | 107
CCOC(=O)C(=O)NCc1ccc(/C=C2/N=C(C)C(C(=O)OCC)=C2O)o1 | -6 | . | . | 0.79 | 7 | .
O=C(Cn1c(C(=O)N2CCc3ccccc3C2)cc2sccc21)c1ccccc1 | 61* | . | 69 | 1.3 | 5 | 84
CSc1ccc(CN2CCC(O)CC2)cc1 | 81* | 8 | . | . | 2 | .
O=C(CCCSc1ccccc1)Nc1nc(-c2ccccn2)cs1 | 100* | -9 | . | 0.057 | -6 | 15
O=C(C[n+]1cc(-c2ccccc2)n2c1CCCCC2)c1ccc(Br)cc1 | 99* | . | . | . | 7 | .
COCCOC(=O)C1=C(C)NC2=C(C(=O)CC(C)(C)C2)C1c1cccnc1 (centres undefined) | 64* | 3 | 108 | -0.1 | 2 | 104
SMILES | Lmaj promast | Insulin prom inh | HCT116 PTEN-null | ROMK primary | p97 ATPase inh | bCat KO growth
O=C(c1ccccc1)N(Cc1cccs1)C1CCS(=O)(=O)C1 (centres undefined) | -2 | -76 | 109 | 0.6 | 1 | 95
O=C(NC(=S)NCC1CCCO1)c1cccc([N+](=O)[O-])c1 (centres undefined) | -2 | 13 | 103 | . | 2 | 88
CCN1/C(=C/c2sc(-c3ccccc3C)c[n+]2C)Sc2ccccc21 | 100* | -285 | . | -0.36 | 0 | .
CCOc1cc(/C=N/NC(=O)c2cccnc2)cc(Br)c1OCC(N)=O | -3 | . | . | -0.76 | 3 | .
CCCCCCNC(=O)C(C(=O)OCC)C1CCCCC1 (centres undefined) | 22 | -81 | 67 | -0.54 | -7 | 64
CN=c1scc(-c2c[nH]c3ccccc23)n1C | -3 | 36 | . | -0.24 | 0 | .
CCOC(=O)N1CCN(C(=O)c2cnn3c(C(F)F)cc(-c4ccc(C)cc4)nc23)CC1 | 0 | -32 | 87 | -1.6 | 1 | 72
COc1ccc(-c2ccc(SCC(=O)c3ccc(F)cc3)nn2)cc1OC | 63* | . | . | -0.12 | -2 | .
COc1cccc(/C=N/Nc2nc(Nc3ccccc3)nc(-n3nc(C)cc3C)n2)c1O | 100* | -30 | 2.0* | 0.44 | -4 | 2.8*
Cc1cc(Br)ccc1NC(=O)CNC(=O)Cn1ncc(Cl)c(Cl)c1=O | 8 | . | . | -0.12 | 3 | .
COc1ccc(CCNC(=O)COc2ccc(N(C)S(=O)(=O)c3ccc(C)cc3)cc2)cc1OC | 37 | . | . | 1.1 | -5 | .
CC(=O)CCc1c(C)[nH]c2ccccc2c1=O | 6 | -28 | 104 | . | 5 | 94
CC12CCC(C(=O)N(Cc3ccccc3)Cc3ccccc3)(OC1=O)C2(C)C (centres undefined) | 72* | -31 | 48 | . | -6 | 55
COc1ccccc1N(Cc1ccccc1)S(=O)(=O)c1cccc(C(=O)Nc2ccc(C(C)=O)cc2)c1 | 75* | 26 | 82 | 1.1 | -1 | 78
O=C1C2CCCN2C(=O)N1CCN1CCN(c2ccccc2)CC1 (centres undefined) | 61* | 0 | 95 | 0.9 | 4 | 89
COc1cccc(C(=O)C2CCCN(C/C=C/c3ccccc3OC)C2)c1 (centres undefined) | 20 | . | . | -2.1 | -6 | .
C=CCN(CC=C)C(=O)c1cc2ccccc2c(=O)o1 | -4 | -29 | 97 | 0.51 | -5 | 90
CCN(CC)S(=O)(=O)c1cccc(NC(=O)c2ccc(SC)cc2OC)c1 | 62* | -67 | . | -0.12 | -5 | .
CCCCCOc1ccc(CN2CCOCC2)cc1Cl | 86* | . | 91 | . | -2 | 89
COc1ccc(-n2nc(C(=O)c3cccs3)cc(-c3nc4ccccc4[nH]3)c2=N)cc1 | 99* | 17 | 4 | . | 7 | 20
Cc1cccnc1NC(=O)NC(=O)c1ccc(C(C)(C)C)s1 | . | . | . | 0.23 | 0 | .
CC(C)c1ccc(CN2CC(C(=O)Nc3ccccc3)CC2=O)cc1 (centres undefined) | 62* | 75* | . | 0.73 | 5 | .
Cn1cccc1Cc1nnc(SCC(=O)Nc2cccc(F)c2)n1-c1ccc(F)cc1 | 4 | . | 93 | . | 1 | 83
CCOC(=O)c1ccc(NC(=O)CSCc2ccco2)cc1 | 89* | -19 | 68 | . | -1 | 71
Oc1c(CN2CCOCC2)cc(-c2ccccc2)cc1CN1CCOCC1 | 4 | -45 | 98 | 0.81 | 1 | 92
CCOC(=O)c1cc2c(=O)n3ccccc3nc2n(C(C)C)c1=NC(=O)c1c(-c2ccccc2Cl)noc1C | 88* | 40 | . | 0.67 | -1 | .
FC(F)(F)C(Oc1nc(Nc2ccc(Cl)cc2)nc(N2CCOCC2)n1)C(F)(F)F | 10 | -279 | 55 | 0.019 | 4 | 61
